Each structure is given as a SMILES string. Records with an inconclusive call do not appear. Unmarked numbers belong to inactive results. Activity calls are given as the source filed them. Unless noted, calls follow the shape of the dose curve; as a rule, active = well fitted curve in the direction sought with a large enough effect in the repeat runs; inconclusive = weak or mixed curves; inactive = no such curve, though single readings can be large; an effect the other way counts as inactive or inconclusive.

For 15 compounds, Potency results are on record in PubChem BioAssay (Tox21).

Assay [1] in a line: qHTS assay to identify small molecule antagonists of the estrogen related receptor (ERR) signaling pathway from Tox21 library - cell viability counter screen (AID 1224834). Also: nearly all actives have a fitted effect of over 30% in size. Also: potency is read from the fitted curve at half-maximal effect. The procedure, abridged:
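Multiplexed viability counter screen in ERR cells: 17.5 h compound exposure at 37 C, CellTiter-Fluor added, 30 min at 37 C/5% CO2, fluorescence read.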

Assay [2] concerns the target Luciferin 4-monooxygenase (Photinus pyralis) (UniProt P08659). Briefly: qHTS assay to identify small molecule inhibitors of firefly luciferase (AID 1224835). Also: nearly all actives have a fitted effect of over 25% in size. Also: potency is read from the fitted curve at half-maximal effect. The procedure, abridged:
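Inhibition of purified Photinus luciferase is measured by luminescence. Substrate levels (D-luciferin, ATP) sit at their KM values. Each compound is tested in a concentration series.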
In general terms: In qHTS, concentration-response curves come from the screen itself.

Assay [3] can be described thus: qHTS assay to identify small molecule agonists of the constitutive androstane receptor (CAR) signaling pathway - cell viability counter screen (AID 1224836). Also: nearly all actives have a fitted effect of over 45% in size. Also: potency is read from the fitted curve at half-maximal effect. In a few lines:
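Cells were seeded and incubated 4 hrs. Compounds were added across 15 concentrations together with PK11195 at 0.75 uM final. Plates were incubated 23 hrs at 37 C. CellTiter-Fluor was added and fluorescence measured.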

Assay [4] is described as follows: qHTS assay to identify small molecule antagonists of the constitutive androstane receptor (CAR) signaling pathway - cell viability counter screen (AID 1224837). Also: nearly all actives have a fitted effect of over 45% in size. Also: potency is read from the fitted curve at half-maximal effect. In a few lines: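 Read-out: CellTiter-Fluor fluorescence after 23 hr at 37 C/5% CO2. Cells: HepG2 double-stable for hCAR and CYP2B6-2.2kb. Compounds tested at 15 concentrations in the presence of CITCO, final concentration 50 nM.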

In assay [5] the target is Nuclear receptor subfamily 1 group I member 3 (Homo sapiens) (UniProt Q14994). Briefly: qHTS assay to identify small molecule antagonists of the constitutive androstane receptor (CAR) signaling pathway (AID 1224838).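 Also: HepG2 cells stably expressing hCAR with CYP2B6 luciferase reporter stimulated by CITCO; nearly all actives have a fitted effect of over 40% in size.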 Also: potency is read from the fitted curve at half-maximal effect. In a few lines: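 Read-out: ONE-Glo luciferase luminescence after 30 min at room temperature. HepG2-CYP2B6-hCAR double-stable cells, compounds in 15-point titration plus 50 nM CITCO final, 24 h at 37 C/5% CO2.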

The target is the same in assay [6]. The experiment in a line: qHTS assay to identify small molecule agonists of the constitutive androstane receptor (CAR) signaling pathway (AID 1224839). Also: nearly all actives have a fitted effect of over 15% in size. Also: potency is read from the fitted curve at half-maximal effect.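 As to activation: HepG2 cells stably carrying human CAR and a CYP2B6 luciferase reporter; series mostly up to about 92 µM.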 In a few lines: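 Cells were plated and incubated 4 hrs, then dosed with compounds at 15 concentrations. PK11195 was added to 0.75 uM final. After 24 hrs at 37 C, luciferase luminescence was measured.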
Assay [7] can be described thus: qHTS assay to identify small molecule antagonists of the estrogen related receptor signaling pathway with the pleiotropic PPARgamma coactivator (PGC) from Tox21 10K library - cell viability counter screen (AID 1224840; active = well fitted cell-killing curve with a large enough effect in the repeat runs, not every such curve was filed as active; also: nearly all actives have a fitted effect of over 40% in size; also: potency is read from the fitted curve at half-maximal effect). In a few lines:
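Fluorescence read-out of CellTiter-Fluor viability reagent, added after cells had been exposed to compound in DMSO for 17.5 h at 37 C; 30 min development at 37 C/5% CO2. Cells: PGC/ERR line, 2,000/well.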

The nature of assay [8]: qHTS assay to identify small molecule antagonists of the estrogen related receptor signaling pathway with the pleiotropic PPARgamma coactivator (PGC) from Tox21 10K library (AID 1224841; call rule not given here; also: actives are mostly falling curves and most rising ones were filed inactive; nearly all actives have a fitted effect of over 50% in size; also: potency is read from the fitted curve at half-maximal effect). The procedure, abridged: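 Luminescence read-out (One-Glo luciferase reagent, 30 min at room temperature) from PGC/ERR cells exposed to DMSO-dissolved test compounds for 18 h at 37 C; cells, 2,000 per well, had been preincubated 6 h before compound transfer.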

A short description of assay [9]: qHTS assay to identify small molecule agonists of the estrogen related receptor signaling pathway with the pleiotropic PPARgamma coactivator (PGC) from Tox21 10K library (AID 1224842). Also: nearly all actives have a fitted effect of over 15% in size. In a few lines: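 Luminescence from One-Glo (30 min, room temperature) measured after PGC/ERR cells had 18 h at 37 C with pinned compound (23 nL in DMSO). Cells had been seeded at 2,000 per well and pre-incubated 6 h.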

Assay [10] concerns the target Thyrotropin receptor (Homo sapiens) (UniProt P16473). Briefly: qHTS assay to identify small molecule agonists of the thyroid stimulating hormone receptor (TSHR) signaling pathway (AID 1224843; calls by dose curve; also: nearly all actives have a fitted effect of over 45% in size; also: potency is read from the fitted curve at half-maximal effect). The procedure, abridged:
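Agonist activity read as cAMP rise via d2/cryptate HTRF competition, 1 h room-temperature detection, in HEK293 cells expressing TSHR. Fifteen-point titrations, each run in triplicate, with a 30 min room-temperature incubation beforehand.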

Assay [11] can be described thus: qHTS assay to identify small molecule agonists of the hypoxia (HIF-1) signaling pathway - cell viability counter screen (AID 1224844; calls by dose curve; also: nearly all actives have a fitted effect of over 50% in size; also: potency is read from the fitted curve at half-maximal effect). In a few lines:
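CellTiter-Glo luminescence read-out, 30 min RT, taken in the same wells as the beta-lactamase HRE reporter assay; HRE-bla ME-180 cells, 0.5% dialyzed FBS, 17 hr compound treatment at 37C, 5% CO2.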

A short description of assay [12]: qHTS assay to identify small molecule agonists of H2AX (AID 1224845; active = well fitted activation curve with a large enough effect in the signal ratio in the repeat runs, not every such curve was filed as active; the % refers to the signal ratio; also: potency is read from the fitted curve at half-maximal effect). In a few lines: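 Phospho-H2AX Ser139 measured by HTRF (ex 320 nm; em 665 and 620 nm) after 24 hr antibody incubation. Compounds, 15 concentrations, 0.76% DMSO, were applied to CHO-K1 cells for 3hr at 37C before lysis.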
Assay [13] in a line: qHTS assay to identify small molecule agonists of the hypoxia (HIF-1) signaling pathway (AID 1224846; active = well fitted activation curve with a large enough effect in the signal ratio in the repeat runs, not every such curve was filed as active; the % refers to the signal ratio). The procedure, abridged: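 Beta-lactamase FRET read-out (CCF4-AM substrate) from ME-180 cells carrying an HRE-driven bla reporter, after 17 hrs compound exposure at 37C/5% CO2. Cells were seeded at 2,000 per well in 0.5% dialyzed FBS medium and preincubated 5 hrs.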

Luciferin 4-monooxygenase (Photinus pyralis), sequence (P08659 whole entry, looked up): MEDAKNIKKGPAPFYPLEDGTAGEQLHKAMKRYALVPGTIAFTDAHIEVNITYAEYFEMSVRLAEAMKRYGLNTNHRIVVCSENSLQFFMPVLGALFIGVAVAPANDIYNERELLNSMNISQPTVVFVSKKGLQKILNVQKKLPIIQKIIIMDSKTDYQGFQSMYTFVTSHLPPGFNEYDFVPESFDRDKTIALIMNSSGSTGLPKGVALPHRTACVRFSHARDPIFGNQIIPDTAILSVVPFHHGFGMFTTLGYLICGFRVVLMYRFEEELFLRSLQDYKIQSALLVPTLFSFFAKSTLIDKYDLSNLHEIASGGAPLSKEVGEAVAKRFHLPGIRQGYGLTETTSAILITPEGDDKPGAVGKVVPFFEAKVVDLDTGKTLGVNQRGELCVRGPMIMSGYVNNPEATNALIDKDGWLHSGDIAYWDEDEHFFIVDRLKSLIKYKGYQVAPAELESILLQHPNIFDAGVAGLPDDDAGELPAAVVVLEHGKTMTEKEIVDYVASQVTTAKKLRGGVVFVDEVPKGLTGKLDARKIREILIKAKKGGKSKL
Nuclear receptor subfamily 1 group I member 3 (Homo sapiens), sequence (Q14994 whole entry, looked up): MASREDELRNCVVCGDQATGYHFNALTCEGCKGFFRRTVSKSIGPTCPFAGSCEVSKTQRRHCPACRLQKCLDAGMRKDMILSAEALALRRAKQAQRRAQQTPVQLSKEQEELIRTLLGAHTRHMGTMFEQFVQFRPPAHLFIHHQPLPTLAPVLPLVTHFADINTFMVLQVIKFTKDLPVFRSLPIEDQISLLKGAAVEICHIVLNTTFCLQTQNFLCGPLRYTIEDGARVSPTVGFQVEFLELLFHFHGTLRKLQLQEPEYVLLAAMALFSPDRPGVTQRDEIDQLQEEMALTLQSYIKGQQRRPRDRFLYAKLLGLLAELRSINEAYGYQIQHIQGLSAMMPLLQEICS
Thyrotropin receptor (Homo sapiens), sequence (P16473 whole entry, looked up): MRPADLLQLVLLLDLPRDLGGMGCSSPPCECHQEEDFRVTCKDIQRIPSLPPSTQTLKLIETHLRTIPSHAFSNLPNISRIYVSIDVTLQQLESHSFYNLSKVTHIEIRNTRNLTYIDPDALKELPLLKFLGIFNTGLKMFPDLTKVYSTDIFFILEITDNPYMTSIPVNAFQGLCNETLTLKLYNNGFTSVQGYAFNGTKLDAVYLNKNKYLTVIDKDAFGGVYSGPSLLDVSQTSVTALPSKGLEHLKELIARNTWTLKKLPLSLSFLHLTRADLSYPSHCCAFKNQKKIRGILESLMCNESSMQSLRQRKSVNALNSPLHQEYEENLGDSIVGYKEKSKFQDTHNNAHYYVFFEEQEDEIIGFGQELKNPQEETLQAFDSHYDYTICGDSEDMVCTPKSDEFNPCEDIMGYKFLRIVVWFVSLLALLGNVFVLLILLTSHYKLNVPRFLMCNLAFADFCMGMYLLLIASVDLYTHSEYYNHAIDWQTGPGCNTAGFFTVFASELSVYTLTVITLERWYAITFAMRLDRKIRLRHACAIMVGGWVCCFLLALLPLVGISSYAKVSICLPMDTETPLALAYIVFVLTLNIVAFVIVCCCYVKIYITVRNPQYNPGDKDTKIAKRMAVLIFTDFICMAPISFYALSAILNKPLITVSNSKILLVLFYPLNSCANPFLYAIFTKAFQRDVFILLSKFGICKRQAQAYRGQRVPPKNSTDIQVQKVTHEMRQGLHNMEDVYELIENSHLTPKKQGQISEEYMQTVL

As to `CC(C)C(=O)C(C)C`, the Potency entry in assay [1], in assay [2], in assay [3], in assay [4], in assay [5] and in assay [6] was “inactive” throughout. In addition, the Potency result in assay [7], in [8], in assay [9], in [10], in assay [11] and in assay [12] was “inactive” throughout. Besides, the Potency entry in [13] is “inactive”.

In the case of `O=[N+]([O-])c1ccc(O)c2ncccc12`, the values for the Potency in assay [1], in [6] and in assay [8] were 11.9 µM (active), 11.9 µM (active) and 5.31 µM (active), respectively. The Potency result in assay [2], in [3], in assay [4], in assay [5], in assay [9] and in assay [10] was “inactive” throughout. For the same compound, in assay [11], the Potency entry is “inactive”.

For the compound `Oc1ccc(C2(c3ccc(O)c(C4CCCCC4)c3)CCCCC2)cc1C1CCCCC1`, the Potency in assay [1] was 61.1 µM (active); in assay [3], 48.6 µM (active); in [4], 27.3 µM (active); in assay [5], 27.3 µM (active); in [8] it was 54.5 µM (active); in [10], 6.86 µM (active). For the same compound, the Potency in assay [11] was 12.3 µM (active); in [12], 22.5 µM (active). For the same compound, the Potency result in [2], in assay [6] and in [9] was “inactive” each time.

For the compound `CC1(C)[C@H](C(=O)OCc2cccc(Oc3ccccc3)c2)[C@@H]1C=C(Cl)Cl`, the Potency entry in assay [1], in [2], in assay [3], in [4], in assay [6] and in [7] was “inactive” each time. Moreover, the Potency result in assay [10], in assay [11], in assay [12] and in [13] was “inactive” in each case.

Consider `Cc1ccc2sc3cccc(C)c3c2c1`, for which the Potency entry in [1], in [2], in assay [3], in assay [4], in assay [5] and in [7] was “inactive” each time. Moreover, the Potency entry in assay [10], in assay [11], in assay [12] and in [13] was “inactive” throughout. For the same compound, the Potency in assay [6] was 27.3 µM (active).

With `CCC(O)CO` (stereo not given), the Potency result in [1], in assay [2], in assay [3], in assay [4], in assay [5] and in assay [6] was “inactive” throughout. Moreover, the Potency entry in [7], in assay [10], in [11], in assay [12] and in assay [13] was “inactive” throughout.

Consider `C=Cc1ccc(O)c(OC)c1`, for which the Potency result in assay [1], in assay [2], in [3], in [4], in assay [5] and in assay [6] was “inactive” in each case. Moreover, the Potency entry in assay [7], in [10], in [11] and in [13] was “inactive” in each case.

`Clc1cccc(Cl)n1`: the Potency result in assay [1], in [2], in [3], in [4], in assay [5] and in assay [6] was “inactive” throughout. Also, the Potency result in assay [7], in [8], in [9], in assay [11], in assay [12] and in [13] was “inactive” throughout.

Turning to `CC(C)(C)c1cc(CCC(=O)OCCSCCOC(=O)CCc2cc(C(C)(C)C)c(O)c(C(C)(C)C)c2)cc(C(C)(C)C)c1O`, the Potency entry in assay [1], in [2], in [3], in [4], in assay [5] and in [6] was “inactive” throughout. For the same compound, the Potency result in assay [7], in assay [9], in assay [10], in [11], in assay [12] and in assay [13] was “inactive” in each case.

As to `[Cl][Dy]([Cl])[Cl]`, the Potency entry in assay [1], in [3], in [4], in [5], in assay [6] and in assay [10] was “inactive” throughout. The Potency entry in [11], in [12] and in assay [13] was “inactive” throughout. The Potency in assay [2] is 28.3 µM (active).

Regarding `Cc1ccc(S(=O)(=O)C(I)I)cc1`, the Potency in assay [1] is 61.1 µM (active); in assay [2] it was 39.9 µM (active); in assay [3] it was 48.6 µM (active); in assay [4] it was 34.4 µM (active); in assay [5], 27.3 µM (active); in assay [7], 48.6 µM (active). The figures for the Potency in assay [10], in [11] and in assay [12] were 3.06 µM (active), 13.8 µM (active) and 16 µM (active), respectively. Further, the Potency result in assay [6] and in [9] was “inactive” throughout.

For the compound `CCCCCc1ccc(O)cc1`, the Potency result in assay [1], in assay [3], in [4], in assay [5], in [8] and in assay [9] was “inactive” throughout. In addition, the Potency entry in assay [10] was “inactive”. The Potency in assay [2] is 56.4 µM (active); in assay [6] it was 54.5 µM (active).

As for `Brc1cc(Br)cc(Br)c1`, the Potency result in assay [1], in [2], in assay [3], in assay [4], in assay [6] and in assay [8] was “inactive” throughout. For the same compound, the Potency result in assay [9], in assay [10], in assay [11] and in [13] was “inactive” throughout.

For `CC(C)(C)C1=CC(=O)C(C(C)(C)C)=CC1=O`, the Potency entry in [1], in [2], in assay [3], in assay [4], in [5] and in [7] was “inactive” throughout. Moreover, the Potency entry in assay [8], in assay [9] and in assay [13] was “inactive” each time. Moreover, the Potency is 21.1 µM (active) in assay [6] and 9.44 µM (active) in assay [10].

On to `CN1CCN(c2ccccc2/C=C2\SCCN(c3ccc(Cl)c(Cl)c3)C2=O)CC1`, for which the Potency was 54.5 µM (active) in [1]; 43.3 µM (active) in assay [3]; 24.3 µM (active) in assay [4]; 48.6 µM (active) in assay [7]; 49 µM (active) in assay [11]. Besides, the Potency result in assay [2], in assay [5], in assay [6] and in assay [9] was “inactive” each time.
